PubChem BioAssay AID2102 (Southern Research Specialized Biocontainment Screening …, 2009)
In all, about 1,100 compounds went through this assay and about 210 (19%) were called active. How the calls were made is not given here. A selection follows. Where a call stands in place of a potency, no number is given. Potency and affinity values are given separately.

Assay: host cell cytotoxicity, dose response, cytotoxicity control for SV40 T antigen inhibitor project, selected hits (AID 2102);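 further: cells exposed to compounds for 72 hours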
Conditions: Host cell viability cytotoxicity counter-screen; series mostly up to 50 µM

| SMILES | outcome |
| --- | --- |
| O=c1cc(-c2ccc(O)c(O)c2)oc2c(C3O[C@H](CO)[C@@H](O)[C@H](O)[C@H]3O)c(O)cc(O)c12 (stereo partly drawn) | inactive |
| O=c1cc(-c2ccc(O)c(O)c2)oc2cc(O)c(C3OC(CO)C(O)C(O)C3O)c(O)c12 (stereo not drawn) | inactive |
| COc1cc(/C=N\NC(=O)CNC(=O)c2cccc([N+](=O)[O-])c2)ccc1O | inactive |
| Nc1ccc(OCCCc2c(N)nc(N)nc2N)cc1 | inactive |
| COc1ccccc1NC(=O)Oc1ccc(NC(=O)c2ccco2)cc1 | inactive |
| S=c1[nH]nc(-c2ccc(Cl)cc2)n1/N=C/C=C/c1ccco1 | inactive |
| Cc1cccc(/C=N/n2c(-c3ccncc3)n[nH]c2=S)c1 | inactive |
| Oc1ccc(-c2cn3ccccc3n2)cc1O | inactive |
| C1=Cc2ccccc2Nc2ccccc21 | inactive |
| C[C@@H]1O[C@@H](OC2C(O)C(OCCc3ccc(O)c(O)c3)OC(CO)C2OC(=O)/C=C/c2ccc(O)c(O)c2)[C@H](O)[C@H](O)[C@H]1O (stereo partly drawn) | inactive |
| CCOc1cc(/C=C2\N=C3CCCCCN3C2=O)ccc1O | inactive |
| Cc1nc(N)sc1N=Nc1c(C)n(C)n(-c2ccccc2)c1=O | inactive |
| O=Cc1sc(=O)n(Cc2cccc(C(=O)O)c2)c1Cl | inactive |
| CN=c1scc(C)n1/N=C/c1ccc(O)cc1O | inactive |
| CC(C)(C)OC(=O)N/N=C/c1ccc(N2CCOCC2)s1 | inactive |
| O=C(CSc1nc2ccccc2c(=O)[nH]1)c1ccc(O)c(O)c1 | inactive |
| O=C(O)c1cc(S(=O)(=O)O)cc(Nc2c3ccccc3nc3ccccc23)c1O | inactive |
| CN(C)c1ccc(NC(=O)CSc2nnc(-c3cnccn3)n2C)cc1 | inactive |
| O=C1Nc2ccccc2/C1=N\N=C\c1ccc(O)c(O)c1 | inactive |
| C/C(CC(=O)Nc1ccc(N(C)C)cc1)=N\NC(=O)c1ccc(Cl)cc1Cl | inactive |
| CN(C)c1ccc(Nc2cc(Cl)ncn2)cc1 | inactive |
| O=C(N/N=C/c1ccc(O)c(O)c1)c1cccc(S(=O)(=O)N2CCCC2)c1 | inactive |
| COc1ccc(/C=N\NC(=O)c2ccc(=O)[nH]n2)cc1O | inactive |

| SMILES | outcome |
| --- | --- |
| N=C1/C(=C/c2ccc(Br)o2)C(=O)N=C2SC(CC(=O)N3CCCC3)=NN12 | inactive |
| CN1CN(C)c2cccc3cccc1c23 | inactive |
| CCOc1ccc(S(=O)(=O)Nc2cc(Sc3ncn[nH]3)c3oc(=O)sc3c2)cc1 | inactive |
| COc1ccc(C2=CC3=C(Br)C(=O)C(C)(OC(=O)c4ccc(Cl)nc4)C(=O)C3=CO2)cc1 (stereo not drawn) | inactive |
| CCOc1ccccc1NC(=S)N1CCN(c2ccc(O)cc2)CC1 | inactive |
| O=C(NC(=S)N1CCN(c2ccc(O)cc2)CC1)c1cccs1 | inactive |
| COc1cc(/C=N/NC(=O)CNC(=O)c2ccco2)ccc1O | inactive |
| O=C(COc1cccnc1[N+](=O)[O-])c1ccc(Cl)s1 | inactive |
| CN(C)c1ccc(NC(=O)c2cccc(N3C(=O)CCC3=O)c2)cc1 | inactive |
| O=C(O)[C@H]1CCCC[C@H]1C(=O)Nc1ccc(Nc2ccccc2)cc1 | inactive |
| CCOc1ccc(-c2nc(=S)[nH][nH]2)cc1 | inactive |
| COc1ccc(/C=N/NC(=O)c2cc(O)c(O)c(O)c2)cc1Cn1cc([N+](=O)[O-])cn1 | inactive |
| C=CCNC(=S)Nc1ccc(N(C)C)cc1 | inactive |
| CCc1cc(C(=O)N/N=C/c2ccc(O)cc2)c2ccccc2n1 | inactive |
| COc1cc(/C=N/NC(=O)c2ccc(Cn3cc([N+](=O)[O-])cn3)o2)cc(Br)c1O | inactive |
| COc1cc(/C=N/NC2=NCCCCC2)ccc1O | inactive |
| ClC(Cl)(c1nnnn1-c1ccccc1)c1nnnn1-c1ccccc1 | inactive |
| Oc1ccc(C2CNCCc3c2cc(O)c(O)c3Cl)cc1 (stereo not drawn) | inactive |
| S=c1[nH]nc(-c2n[nH]c3c2CCC3)n1/N=C/C=C/c1ccco1 | inactive |
| COc1cc(/C=N/NC(=O)CCn2nnc3ccccc32)ccc1O | inactive |
| CC(C)C(=O)Nc1ccc(O)c(-c2csc(N)n2)c1 | inactive |
| Cc1cc2cc3c(N)[nH]nc3nc2cc1C | inactive |
| CN(C)C(=S)Nc1ccc(N2CCOCC2)cc1 | inactive |

| SMILES | outcome |
| --- | --- |
| O=S(=O)(c1ccc(NC(=S)N/N=C/c2ccc(O)c(O)c2)cc1)N1CCOCC1 | inactive |
| Oc1ccc(NC(=S)Nc2ccccc2)cc1 | inactive |
| O=C(CN1C(=O)/C(=C/c2ccco2)SC1=S)Nc1ccc(O)c(C(=O)O)c1 | inactive |
| O=C1/C(=C/C=C/c2ccco2)SC(=S)N1NS(=O)(=O)c1ccccc1 | inactive |
| CCCCCCNC(=O)N[C@H](C(=O)NCCC[C@H]1CN2C(=NC[C@H]2C)N1CCC(c1ccccc1)c1ccccc1)C(C)O (stereo partly drawn) | inactive |
| COc1cccc(C=Nc2ccc(N3CCOCC3)cc2)c1O | inactive |
| COc1ccc(/C=N/Nc2nc(N3CCCC3)nc(N3CCCC3)n2)cc1O | inactive |
| Cc1nn(-c2ccccc2)c2[nH]c(=O)c(CNc3ccc(N4CCOCC4)cc3)cc12 | inactive |
| COc1cc(CNc2ccc3c(c2)OCCO3)ccc1OCC(N)=O | inactive |
| Cc1cc(C)nc(SSc2nc(C)cc(C)n2)n1 | inactive |
| CN1C=CC=C/C1=C(\C#N)c1nc2ccccc2[nH]1 | inactive |
| Cc1ccc(NC(=O)CN2C(=O)N/C(=C/c3cccn3-c3ccc(C(=O)O)cc3)C2=O)cc1 | inactive |
| O=Cc1cccn1-c1ccc(O)cc1 | inactive |
| O=C(O)C1Nc2c(O)cc(Cl)c([N+](=O)[O-])c2C2C=CCC12 (stereo not drawn) | inactive |
| CN(C)c1ccc(NC(=O)CSc2nc3c(c(=O)[nH]2)CCCC3)cc1 | inactive |
| CC1=NOC(=O)/C1=C\c1ccc(-c2ccc(Cl)c(C(=O)O)c2)o1 | inactive |
| O=C1C(=Cc2ccc(Br)o2)C(=O)c2ccccc21 | inactive |
| O=C1ON=C(c2ccccc2)/C1=C\c1ccco1 | inactive |
| Cc1ccc(C2=NOC(=O)/C2=C\c2ccc(C)o2)cc1 | inactive |
| Nc1nc[nH]c(=O)c1N=Cc1ccccc1 | inactive |
| O=C(c1ccco1)N1CCCC(Nc2ccc3c(c2)OCCO3)C1 (stereo not drawn) | inactive |
| c1cncc(CNc2ccc3c(c2)OCO3)c1 | inactive |
| O=C(c1ccc2ccccc2c1)N1CCN(c2ccc(O)cc2)CC1 | inactive |

| SMILES | outcome |
| --- | --- |
| N#C/C(=C\c1ccc(O)c(O)c1)C(=O)c1ccc(O)c(O)c1 | inactive |
| CCOC(=O)c1ccc2c(c1)C1C=CCC1C(C(=O)O)N2 (stereo not drawn) | inactive |
| Oc1ccc(/C=N/NC(=S)NCC2CCCO2)cc1 (stereo not drawn) | inactive |
| COc1ccc(-c2nc(O)c3cnccn23)cc1 | inactive |
| CCN(CC)c1ccc(NC(=O)c2ccccc2F)cc1 | inactive |
| CCN(CC)c1ccc(NC(=O)c2ccco2)cc1 | inactive |
| CC(=O)Nc1ccc(OC(=O)C(CCS(C)(=O)=O)N2C(=O)c3ccccc3C2=O)cc1 (stereo not drawn) | inactive |
| Oc1cc(O)cc(/C=C/c2ccc(O)c(O)c2)c1 | inactive |
| O=C(O)/C=C/c1ccc(O)c(O)c1 | inactive |
| COc1cc(/C=N/NC(=O)C(C)n2nnc3ccccc32)ccc1O (stereo not drawn) | inactive |
| O=C(N/N=C/c1ccc(OC(=O)c2ccco2)cc1)c1ccc[n+]([O-])c1 | inactive |
| Oc1ccc(O)c(-c2cnns2)c1 | inactive |
| O=C1CC(c2ccc(O)c(O)c2)Oc2c1ccc(O)c2O (stereo not drawn) | inactive |
| CC1=C(C)CS(=O)N(S(=O)(=O)c2ccc(Cl)cc2)C1 (stereo not drawn) | inactive |
| COc1cc(/C=N/Nc2nc3ccccc3[nH]c2=O)ccc1O | inactive |
| COc1cc(-c2nnc(SCc3cc(=O)oc4cc(O)c(O)cc34)o2)cc(OC)c1OC | inactive |
| COc1cccc(-n2c(=O)c3ccccc3n3c(=S)[nH]nc23)c1 | inactive |
| CCN(CC)CCN1C(=O)C(=O)/C(=C(/O)c2ccc(C)cc2)C1c1cccnc1 (stereo not drawn) | inactive |
| CN=C1S/C(=C\c2ccc(O)c(OC)c2)C(=O)N1C | inactive |
| Cc1occc1C(=O)N/N=C/C=C/c1ccc(N(C)C)cc1 | inactive |
| COc1cc(/C=C2/C(=O)NN(c3ccc(Cl)c(Cl)c3)C2=O)cc([N+](=O)[O-])c1O | inactive |
| Cc1ccc(/C=N\NC(=O)COc2ccc(C)cc2[N+](=O)[O-])cc1 | inactive |
| CC(=O)CC1OC(=O)C(Br)=C1NCc1ccccc1 (stereo not drawn) | inactive |

| SMILES | outcome |
| --- | --- |
| O=c1[nH]sc2ccccc12 | inactive |
| CN(C)c1ccc(NC(=S)NCC2CCCO2)cc1 (stereo not drawn) | inactive |
| Cc1[nH]c2ccccc2c1-c1csc(NC(=O)CSCC(=O)O)n1 | inactive |
| O=C1COc2ccc(N3C(=O)C=CC3=O)cc2N1 | inactive |
| COc1cc(/C=C2\C(=N)N3N=C(S(C)(=O)=O)SC3=NC2=O)ccc1OS(=O)(=O)c1ccc(C)cc1 | inactive |
| Cc1cc(-c2n[nH]c(=S)n2/N=C/c2c[nH]c3ccccc23)n[nH]1 | inactive |
| Cc1ccc2cc3c(N)[nH]nc3nc2c1 | inactive |
| COC(=O)CSc1nnc(CNc2ccc(OC)cc2)n1C | inactive |
| C=CS(=O)c1sc(Cl)c(N2CCOCC2)c1[N+](=O)[O-] (stereo not drawn) | inactive |
| Cc1ccc2oc(=O)c(/C=C(\O)CC(C)C)nc2c1 | inactive |
| Nc1ccc(Nc2nc3ccccc3[nH]2)cc1 | inactive |
| CCOC(=O)C1=C(C)N(c2ccccc2)C(=O)/C1=C\c1ccc(O)c(OC)c1 | inactive |
| COc1ccc(NC2CCCN(C(=O)c3c(C)noc3C)C2)cc1 (stereo not drawn) | inactive |
| Oc1ccc(/C=N/Nc2ccc(Cl)nn2)cc1O | inactive |
| COc1cc(/C=N/Nc2ccccn2)ccc1O | inactive |
| C=CCNC(=S)NNC(=O)c1cc(O)ccc1O | inactive |
| CCOc1cc(C(c2c(O)nc(SC)[nH]c2=O)c2c(O)nc(SC)[nH]c2=O)ccc1O | inactive |
| COc1ccc(CNc2ccc(N3CCOCC3)cc2)cc1 | inactive |
| CC(=O)N1CCN(c2ccc(NCc3ccc(C)s3)cc2)CC1 | inactive |
| Cc1ccc(CNc2ccc(N3CCOCC3)cc2)cc1 | inactive |
| CCOc1ccc(NCc2nnc(SCC(=O)Nc3cc(C)on3)n2-c2ccc(OC)cc2)cc1 | inactive |
